This note sets out measurements from PubChem BioAssay (Tox21).

Inconclusive results are not listed. Where a call stands in place of a potency, no number is given. Activity calls are given as the source filed them. Unless noted, calls come from the whole dose curve; as a rule, active = well fitted cell-killing curve with a large enough effect in the repeat runs; inconclusive = weak or mixed curves, or effect the other way; inactive = no such curve, though single readings can be large or run the other way.

A short description of one test: qHTS assay for small molecule activators of the heat shock response signaling pathway - cell viability counter screen (AID 743209). Note: nearly all actives have a fitted effect of over 50% in size. The following applies: HSE-bla HeLa viability, CellTiter-Glo luminescence, 5 h; series mostly up to 62.6 µM. The procedure, abridged:
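Same-well multiplex: after 2.5 h room-temperature incubation with LiveBLAzer B/G substrate and fluorescence reading, CellTiter-Glo reagent was added to HSE-bla HeLa cells that had received compound for 5 h at 37 C; luminescence read after 30 min.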
Background: qHTS replaces the single test concentration by a dilution series.
With `CCc1cc2cc(OC)c(OC)cc2c(Cc2ccccc2)n1`, the call was inactive.
On the same count and under the same terms, in the case of `CN1CCN(N)CC1` it was “inactive”; in that of `COC(=O)N[C@H](C(=O)N[C@@H](Cc1ccccc1)[C@@H](O)CN(Cc1ccc(-c2ccccn2)cc1)NC(=O)[C@@H](NC(=O)OC)C(C)(C)C)C(C)(C)C`, “inactive”.
Still for that read-out and setting: in the case of `CC1=NN(c2cc(Cl)c(S(=O)(=O)O)cc2Cl)C(=O)C1N=Nc1ccc(S(=O)(=O)O)cc1` (stereo not drawn) it was “inactive”; in that of `O=C1Nc2ccc([N+](=O)[O-])cc2C1=O`, “inactive”.
Same read-out and setting: the value for `CC(C)C[C@H](NC(=O)OCC1c2ccccc2-c2ccccc21)C(=O)O` was “inactive”; that for `COC(=O)/C=C(/C)N` was “inactive”; that for `CN(C)CC[C@@H](c1ccc(Cl)cc1)c1ccccn1` was “inactive”.
In the case of `NC(=O)NS(=O)(=O)c1ccc(Cl)cc1`, the result was inactive.
The same measure, in the same setting: the value for `CCC/C=C/CO` was “inactive”; that for `c1ccc(CN(CC2=NCCN2)c2ccccc2)cc1` was “inactive”; that for `CCOC(=O)c1cc(=O)c2c(OCC(COc3cccc4oc(C(=O)OCC)cc(=O)c34)OC(=O)[C@@H](N)CCCCN)cccc2o1` was “inactive”.
For the molecule `CC(C)C(=O)OCC(C)(C)C(O)C(C)C` (stereo not drawn), the result was inactive.
Same read-out and setting: the value for `Cc1nc(N)nc(N)c1-c1ccc(Cl)c(Cl)c1` was “inactive”.
On the same count and under the same terms, the value for `CCCC1CCC(=O)O1` (stereo not drawn) was “inactive”; that for `CCCOc1ccc2c(c1)CC[C@@H]1[C@@H]2CC[C@]2(C)C(OC)CC[C@@H]12` (stereo partly drawn) was “inactive”.
The same measure, in the same setting: in the case of `Cc1ccccc1C(=O)Nc1ccc(C(=O)N2CCCC(O)c3cc(Cl)ccc32)c(C)c1` (stereo not drawn) it was “inactive”; in that of `O=C(CCCl)NCc1ccccc1`, “inactive”; in that of `CC/C=C\CCOC(=O)C(C)C`, “inactive”.
For `Cc1onc(-c2ccccc2)c1C(=O)Cl`, the molecule was classed as inactive.
On the same count and under the same terms, in the case of `C/C(=N\O)[C@@H](C)NCC(C)(C)CN[C@H](C)/C(C)=N/O` it was “inactive”.
Turning to `Cc1c[nH]c(=S)[nH]c1=O`, the call was inactive.
Same read-out and setting: in the case of `N#CSCC(=O)O` it was “inactive”; in that of `CC(Oc1c(Cl)cccc1Cl)C1=NCCN1` (stereo not drawn), “inactive”.
Same read-out and setting: the value for `O=C(C(Cl)Cl)N1CCOC12CCCCC2` was “inactive”; that for `CCCCCCn1c(=O)c2c(ncn2C)n(C)c1=O` was “inactive”; that for `Nc1ccc2ccccc2c1S(=O)(=O)O` was “inactive”.
Same read-out and setting: in the case of `Cc1cc2c(s1)Nc1ccccc1N=C2N1CCN(C)CC1` it was “inactive”.
Regarding `CCN(CC)CCOc1ccc(Cc2ccccc2)cc1`, the molecule was called inactive.

Another test in a line: qHTS assay for small molecule activators of the heat shock response signaling pathway (AID 743210; active = well fitted activation curve with a large enough effect in the signal ratio in the repeat runs, with a control signal flat, not every such curve was filed as active; the % refers to the signal ratio). As to conditions: HeLa HSE-bla reporter, beta-lactamase ratio, 5 h; series mostly up to 62.6 µM. In outline: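 Compound exposure lasted 5 h at 37 C in HeLa cells carrying a heat-shock-element-driven beta-lactamase reporter. Read-out: fluorescence intensity after 2.5 h room-temperature loading with LiveBLAzer B/G FRET substrate.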
As for `CCc1cc2cc(OC)c(OC)cc2c(Cc2ccccc2)n1`, the Potency entry is “inactive”.
The same measure, in the same setting: in the case of `CN1CCN(N)CC1` it was “inactive”; in that of `COC(=O)N[C@H](C(=O)N[C@@H](Cc1ccccc1)[C@@H](O)CN(Cc1ccc(-c2ccccn2)cc1)NC(=O)[C@@H](NC(=O)OC)C(C)(C)C)C(C)(C)C`, “inactive”; in that of `CC1=NN(c2cc(Cl)c(S(=O)(=O)O)cc2Cl)C(=O)C1N=Nc1ccc(S(=O)(=O)O)cc1` (stereo not drawn), “inactive”.
On the same count and under the same terms, the value for `O=C1Nc2ccc([N+](=O)[O-])cc2C1=O` was “inactive”.
With `CCCC(CCC)(C(=O)OCC)C(=O)OCC`, the Potency result was “inactive”.
The same measure, in the same setting: in the case of `CCC(=O)c1ccc2c(c1)N(CCCN(C)C)c1ccccc1S2` it was “inactive”; in that of `CN(C)CC[C@@H](c1ccc(Cl)cc1)c1ccccn1`, “inactive”.
Turning to `CCOc1ccc(NS(=O)(=O)c2ccc(N)cc2)nn1`, the Potency result is “inactive”.
Regarding `Cc1cc(NS(=O)(=O)c2ccc(N)cc2)nc(C)n1`, the Potency result was “inactive”.
Take `CCC/C=C/CO`: the Potency result is “inactive”.
Same read-out and setting: in the case of `c1ccc(CN(CC2=NCCN2)c2ccccc2)cc1` it was “inactive”; in that of `CCOC(=O)c1cc(=O)c2c(OCC(COc3cccc4oc(C(=O)OCC)cc(=O)c34)OC(=O)[C@@H](N)CCCCN)cccc2o1`, “inactive”.
Take `CCCS(=O)c1ccc2nc(NC(=O)OC)[nH]c2c1` (stereo not drawn): the Potency entry is “inactive”.
Regarding `CC[C@H]1CC[C@H](NCc2cc3c(cc2OC)[C@H]2C[C@H]2C(=O)N3C)[C@H](c2ccccc2)N1`, the Potency entry was “inactive”.
On the same count and under the same terms, in the case of `CC(C)C(=O)OCC(C)(C)C(O)C(C)C` (stereo not drawn) it was “inactive”; in that of `Cc1nc(N)nc(N)c1-c1ccc(Cl)c(Cl)c1`, “inactive”.
Same read-out and setting: in the case of `CCCC1CCC(=O)O1` (stereo not drawn) it was “inactive”; in that of `CCCOc1ccc2c(c1)CC[C@@H]1[C@@H]2CC[C@]2(C)C(OC)CC[C@@H]12` (stereo partly drawn), “inactive”.
Still for that read-out and setting: the value for `CCCCCCOc1ccc(N)cc1` was “inactive”; that for `CC/C=C\CCOC(=O)C(C)C` was “inactive”.
Consider `C/C(=N\O)[C@@H](C)NCC(C)(C)CN[C@H](C)/C(C)=N/O`, for which the Potency entry was “inactive”.
The same measure, in the same setting: in the case of `CCCCCCn1c(=O)c2c(ncn2C)n(C)c1=O` it was “inactive”.
The same measure, in the same setting: the value for `Nc1ccc2ccccc2c1S(=O)(=O)O` was “inactive”.
